Results from PubChem BioAssay (Tox21).
Unmarked numbers belong to inactive results. The source made the active and inactive calls. The call rests on the fitted dose curve; in most records, active means well fitted curve in the direction sought with a large enough effect in the repeat runs; inconclusive means weak or mixed curves; inactive means flat fitted curve, though single readings scatter.

Test: qHTS assay to test for compound auto fluorescence at 460 nm (blue) in HepG2 cells (AID 720687)
Details: autofluorescence 405/460 nm, 1 h; series mostly up to 91.3 µM; fluorescence, % of fluorescent control: at the top concentration
Description: U.S. Tox21 Program National Center for Advancing Translational Sciences [NCATS] NIH Chemical Genomics Center [NCGC] U.S. Environmental Protection Agency [EPA] National Institutes of Environmental Health Sciences [NIEHS] National Toxicology Program [NTP] U.S. Food and Drug Administration [FDA] Tox21 Assay Overview: Compound auto fluorescence often interferes with screening of the compound library against various biological targets and signaling pathways. Some of these compounds may have fluorophoric properties. Such properties may interfere with the assay outputs resulting in false positives and/or negatives. To decrease such complications and ensure the compound activities are relevant in terms of biological response, the Tox21 10K compound library was screened for auto fluorescence. From the fluorophores used as reporter signals in our screening assays, the auto fluorescence equivalencies of compounds against three fluorophores have been evaluated: Triamterene, Fluorescein and Rose Bengal sodium for blue, green and red fluorescence, respectively. The fluorescence intensities were measured using Excitation/Emission wavelengths at 405/460nm, 485/535nm and 540/590nm for blue, green and red labels, respectively. This assay includes the blue fluorescence data.
Tox21 Assay Protocol Summary: 2,000 HepG2 cells in 5 uL of culture medium (MEM containing 10% FBS) per well were dispensed into black wall/clear bottom 1536-well plates using a Multidrop Combi Dispenser (ThermoFisher Scientific, Waltham, MA). The assay plates were incubated overnight at 37 C to allow cell attachment to the well bottom, followed by the transfer of 23 nL compound or DMSO vehicle by a pintool work station (Kalypsys , San Diego, CA). After the assay plates were incubated for 1 hr at 37 C and 5% CO2, fluorescence intensities in the assay plates were measured by an Envision (PerkinElmer, Shelton, CT) plate reader using three labels for measuring blue, green and red fluorescence at […] 460, 535 and 590 nm respectively.
On the % scale 0 is the no-effect control and ±100 the full control effect.

Row | SMILES | Potency | fluorescence, % of fluorescent control
1 | CC(=O)Nc1ccc(/C=N/NC(N)=S)cc1 | inactive | –
2 | CCOC(=O)CC(=O)c1cc(F)c(Cl)nc1Cl | – | 0.02% [at 95.7 µM]
3 | Cc1nc2ccccc2n1Cc1ccc(Cl)cc1 | – | -0.0233% [at 46 µM]
4 | CC(C)(C)c1cc(O)c(C(C)(C)C)cc1O | – | -0.0001%
5 | CC(=O)CC(=O)c1ccccc1 | – | -0.0016%
6 | CCCCCCCCN(C)C | – | -0.0518%
7 | CCN(CC)CCOc1ccc2c(c1)C(=O)c1cc(OCCN(CC)CC)ccc1-2 | – | -0.0604% [at 46 µM]
8 | C=CC(C)(CCC=C(C)C)OC(=O)c1ccccc1 (stereo not given) | – | 0.107%
9 | CCCC(C)C | – | 0.0772%
10 | CCCCCCc1ccc(N)cc1 | – | -0.0091%
11 | CC(C)(C)c1ccc(S)cc1 | – | 0.272%
12 | O=C1CCCCCO1 | – | -0.109%
13 | CCCCOc1ccc(CC(=O)NO)cc1 | – | -0.124% [at 18.6 µM]
14 | O=C=NC1CCC(CC2CCC(N=C=O)CC2)CC1 (stereo not given) | – | 0.0973%
15 | CC(=O)c1ccc2c(c1)[C@H](NC(=O)c1ccc(F)cc1)[C@@H](O)C(C)(C)O2 | – | -0.178%
16 | Nc1cnn([C@@H]2O[C@H](CO)[C@@H](O)[C@H]2O)c(=O)n1 | – | -0.0328%
17 | CCCCCCCCCC=O | – | -0.08%
18 | CC[C@H](C)[C@@H](C(=O)O)n1sc2ccccc2c1=O | – | 0.0114%
19 | Cn1c(=O)c2c(ncn2CC(O)CO)n(C)c1=O (stereo not given) | – | -0.0218% [at 18.6 µM]
20 | CCN(CC)CCc1nc(-c2ccccc2)no1 | – | -0.0362% [at 18.6 µM]

Row | SMILES | Potency | fluorescence, % of fluorescent control
21 | O=C(Cl)c1ccc([N+](=O)[O-])cc1 | – | -0.101%
22 | CCOc1ccc2[nH]cc(C(=O)NCc3ccccc3)c(=O)c2n1 | – | -0.418%
23 | O=C(O)Cn1c(C(=O)Nc2nc(-c3ccccc3Cl)cs2)cc2ccccc21 | – | -0.0639% [at 46 µM]
24 | CN(C(=O)CCCOc1ccc2[nH]c(=O)ccc2c1)C1CCCCC1 | – | -0.0964% [at 46 µM]
25 | O=C(CCN1CCN2CCCC2C1)N1c2ccccc2Sc2ccc(Cl)cc21 (stereo not given) | – | -0.0565% [at 46 µM]
26 | CN1CCC(=C2c3ccccc3CCc3sccc32)CC1 | – | -0.0359% [at 46 µM]
27 | CNS(=O)(=O)Cc1ccc2[nH]cc(CCN(C)C)c2c1 | – | -0.107% [at 46 µM]
28 | CCN(CC)C(C)CN1c2ccccc2Sc2ccccc21 (stereo not given) | – | -0.0255% [at 18.6 µM]
29 | SC1CCCC1 | – | 0.101%
30 | Cl/C(=C\n1cncn1)c1ccc(Cl)cc1Cl | – | -0.0487% [at 46 µM]
31 | N=C(N=C(N)N)N1CCOCC1 | – | 0.133% [at 18.6 µM]
32 | C=CC(=O)OCCOC(=O)CCC(=O)O | – | -0.243%
33 | CC(C)CCCCCCOC(=O)c1ccc(C(=O)OCCCCCCC(C)C)c(C(=O)OCCCCCCC(C)C)c1 | – | 0.0032%
34 | CCCCCCCCCO | – | -0.0202%
35 | Cc1ccc(C)o1 | – | 0.0078%
36 | CCCOc1ccc2nc(NC(=O)OC)[nH]c2c1 | – | 0.0198% [at 46 µM]
37 | O=C(O)Cc1cc(I)c(Oc2ccc(O)c(I)c2)c(I)c1 | inactive | –
38 | CCOc1nc2cccc(C(=O)O)c2n1Cc1ccc(-c2ccccc2-c2nn[nH]n2)cc1 | – | -0.0269% [at 46 µM]
39 | CC(C)c1cccc(C(C)C)c1NC(=O)NS(=O)(=O)c1cc(C(C)(C)O)co1 | – | -0.323%
40 | CCCCCC(CO)CCC (stereo not given) | – | 0.0259%
